Laboratory results as given in PubChem BioAssay AID602291 (National Center for Advancing Translational Sciences (NCATS), 2012).
Calls of active or inactive are those of the source.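 Rule for the calls: active = cells show a rise in impedance after compound treatment, with no numeric cutoff stated; inactive = no rise in impedance seen.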

Target: Relaxin receptor 1 (Homo sapiens) (UniProt Q9HBX9)
Experiment: qHTS Assay for Agonists of the Relaxin Receptor RXFP1: Cell Impedance
Details: HEK293-RXFP1 cell impedance, xCELLigence, 500 nM time course; at 0.5 µM; stronger effect = higher value
Description: The relaxin hormone is involved in the variety of biological functions in normal tissues and diseases. The role of relaxin is well-established in female reproduction and parturition, mammary gland and endometrial development, maintenance of myometrial quiescence during pregnancy. Relaxin signaling through its G protein-coupled receptor (GPCR) RXFP1 results in ECM remodeling through regulation of collagen deposition, cell invasiveness, proliferation and overall tissue homeostasis. […] Recombinant human relaxin (rhRlx) is currently being tested in clinical trials as a protective agent in congestive heart failure, in treating severe preeclampsia, and as an anti-fibrotic agent in systemic sclerosis.
Upon relaxin binding RXFP1 activation leads to the activation of adenylate cyclase (AC) via Gs. cAMP will activate PKA, which phosphorylates many signaling proteins. Thus, detection of cAMP increase is an easy and reliable indication of relaxin receptor activation. To screen for agonists of the relaxin receptor, a HEK293T cell line stably transfected with RXFP1 was used. RXFP1 activation was assayed by changes in cAMP levels as detected with a time-resolved fluorescence energy transfer (TR-FRET) cAMP detection kit.
After the primary screen and rounds of SAR, a probe and analog were identified. It was previously shown that relaxin increases cell impedance in RXFP1 transfected cells. A cell line stably transfected with RXFP1 receptor HEK293-RXFP1 was used for cell impedance assay to confirm relaxin-like properties of the compounds.
NIH Chemical Genomics Center [NCGC]
NIH Molecular Libraries Probe Production Centers Network [MLPCN]
Assay Submitter (PI): Alexander Agoulnik
To equilibrate the plates, 100 microL of test media (DMEM, 1% FBS, 1x Pen/Strep) was added to each well of E Plate 16 (Roche Diagnostics, Indianapolis, IN) and the plate was incubated at room temperature for 30 minutes at which point baseline impedance was measures. Then 20,000 HEK293-RXFP1 cell or HEK293 cells (parental control cell line) were added per well in a volume of 100 microL test media and allowed to sediment at room temperature for 30 minutes. The plate was placed into xCELLigence RTCA DP Instrument in the CO2 incubator overnight to allow the cells to attach. Relaxin (10 ng/mL), vehicle, or compounds 500 nM were added to the wells and the cellular impedance was measured every 10-30 seconds for 1 hour.

Sequence of Relaxin receptor 1 (Homo sapiens) (Q9HBX9 whole entry, looked up): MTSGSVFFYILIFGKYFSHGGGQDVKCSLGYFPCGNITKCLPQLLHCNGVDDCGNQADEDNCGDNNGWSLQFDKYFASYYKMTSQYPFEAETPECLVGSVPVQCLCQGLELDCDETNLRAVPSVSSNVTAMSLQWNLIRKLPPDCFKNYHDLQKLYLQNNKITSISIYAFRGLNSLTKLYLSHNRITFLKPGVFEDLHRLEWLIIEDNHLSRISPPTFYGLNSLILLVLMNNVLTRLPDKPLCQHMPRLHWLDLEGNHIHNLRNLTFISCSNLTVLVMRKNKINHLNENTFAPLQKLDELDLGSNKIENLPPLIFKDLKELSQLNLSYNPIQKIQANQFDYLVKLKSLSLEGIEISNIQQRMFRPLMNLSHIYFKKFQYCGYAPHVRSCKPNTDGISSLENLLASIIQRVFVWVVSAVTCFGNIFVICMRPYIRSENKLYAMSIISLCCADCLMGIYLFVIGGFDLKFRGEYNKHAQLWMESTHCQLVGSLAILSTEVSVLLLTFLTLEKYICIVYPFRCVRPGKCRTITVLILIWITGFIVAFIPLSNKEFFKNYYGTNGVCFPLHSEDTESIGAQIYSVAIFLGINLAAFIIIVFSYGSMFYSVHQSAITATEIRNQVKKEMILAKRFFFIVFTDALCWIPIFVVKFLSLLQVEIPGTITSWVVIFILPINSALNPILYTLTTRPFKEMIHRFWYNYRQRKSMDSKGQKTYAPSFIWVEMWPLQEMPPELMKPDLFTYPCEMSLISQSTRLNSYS

Impedance increase (% of relaxin), active:
CCOc1ccccc1C(=O)Nc1ccccc1C(=O)Nc1cccc(S(=O)(=O)C(F)(F)F)c1 31.2%, CCOc1ccccc1C(=O)Nc1ccccc1C(=O)Nc1cccc(C(F)(F)F)c1 67%, CCCCOc1ccccc1C(=O)Nc1ccccc1C(=O)Nc1cccc(S(=O)(=O)C(F)(F)F)c1 39.5%, CC(C)Oc1ccccc1C(=O)Nc1ccccc1C(=O)Nc1cccc(S(=O)(=O)C(F)(F)F)c1 46.7%
